LDHA block – blocks human lactate dehydrogenase A. P00338. purified LDHA, NADH/diaphorase-resazurin fluorescence; stronger effect = lower value. activity change, % (values are at about 110 or 230 µM). actives 0.15% (n = 480,000); in the data active means activity change below about -30%;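 further: plate controls were DMSO wells for no effect and wells without enzyme for full effect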
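Resorufin fluorescence (ex540/em590), read at 0 and 20 min after diaphorase/resazurin addition, reports the NADH left after a 5 min room-temperature reaction of 2 nM human LDH5 with 0.06 mM NADH and 0.2 mM pyruvate.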
D1 ag – activates the human D1 dopamine receptor | HEK293 T-REx D1 cells, calcium flux, agonist mode | actives 1% (n = 360,000) | activation, % at 2 µM; further: 0% is about no effect
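Tetracycline-induced HEK293 TREx D1 cells, force-coupled to calcium signalling, were dye-loaded with a no-wash calcium kit. Compound was pin-added after a 10 s baseline. Fluorescence was read kinetically at 1 cycle/s for 180 s, with calcium rises flagged as agonism.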
D1 antag – human D1 dopamine receptor antagonism. P21728. HEK293 TREx D1 cells, calcium flux, dopamine EC80; stronger effect = lower value. activity change, negative = inhibition, % at 10 µM. actives 3.2% (n = 360,000). AID 504652; in the data active means activity change below about -30%; further: on the % scale 0 is the no-effect control and ±100 the full control effect
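Inducible Hek293 Trex D1 cells (tetracycline, overnight, 30 C). Calcium dye 30–90 min RT. Antagonist mode: EC80 dopamine added after 180 s compound read.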
TRHR PAM – allosteric enhancers of human TRH receptor; AID 493056; P34981; actives 0.66% (n = 360,000); TRHR cells, fluo-8 calcium fluorescence, EC20 TRH enhancement; enhancement, % at 2 µM; in the data active means enhancement above about 30%; further: 0% is about no effect
Target sequence (P34981 whole entry, looked up): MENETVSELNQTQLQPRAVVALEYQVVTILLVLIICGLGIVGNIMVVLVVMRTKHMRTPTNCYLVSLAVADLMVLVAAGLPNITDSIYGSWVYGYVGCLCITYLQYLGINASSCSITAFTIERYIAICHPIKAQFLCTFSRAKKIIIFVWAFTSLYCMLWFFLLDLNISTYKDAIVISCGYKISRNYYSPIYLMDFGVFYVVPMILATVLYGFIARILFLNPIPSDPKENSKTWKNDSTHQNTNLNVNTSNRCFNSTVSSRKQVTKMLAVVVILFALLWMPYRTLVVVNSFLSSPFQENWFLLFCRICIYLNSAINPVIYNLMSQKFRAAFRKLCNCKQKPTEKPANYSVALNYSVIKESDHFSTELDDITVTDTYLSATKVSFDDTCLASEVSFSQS
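TRHR-expressing cells loaded with fluo-8 calcium dye were read kinetically (ex 480/em 530) during compound addition, then stimulated with an EC20 of TRH (10 nM final). Enhancement of the Gq-mediated intracellular calcium response was scored.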
TRHR ag – TRH receptor (human) agonism; TRHR cells, calcium flux fluo-8, FDSS agonist mode; P34981; actives 0.18% (n = 360,000); activation, % at 2 µM; AID 493084; further: 0% is about no effect
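Steps: seed TRHR cells overnight; add fluo-8 no-wash Ca dye, RT 30 min–1.5 h; record 10 s baseline; pin-transfer compounds; monitor fluorescence 1 cycle/s for the agonist window. Calcium increases flag candidate agonists.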
D1 PAM – human D1 dopamine receptor positive modulation. P21728. HEK293 TREx D1 cells, calcium flux, dopamine EC20 potentiation. potentiation, % at 10 µM. actives 0.036% (n = 360,000); in the data active means potentiation above about 30%; further: 0% is about no effect
* marks the source's active call; other numbers are inactive results; ? = inconclusive; nt = no result given; ! = not confirmed by another sample. In the library only some 3.6% were active in any assay of this set; here they are far more common. Unless noted, no stated cut-off is given here; in the data, active means activation above about 30%; inactive means the rest.

SMILES | LDHA block | D1 ag | D1 antag | TRHR PAM | TRHR ag | D1 PAM
CCCNc1ncnc2nc[nH]c12 | -5 | -1 | 0 | 2 | 0 | 10
CCC1CCC(NC(=O)/C=C/c2ccccc2F)CC1 (stereo not drawn) | -1 | nt | nt | nt | nt | nt
CCOC(=O)c1c(C)[nH]c(C)c1S(=O)(=O)NCC(=O)N1CCN(c2cc(Cl)ccc2C)CC1 | -7 | 4 | -5 | 7 | -1 | 0
O=C1OCC2=C1C(c1ccc(F)cc1)CC(=O)N2c1ccc(F)cc1 (stereo not drawn) | nt | 3 | 3 | -11 | -1 | -2
CN1CCc2c(sc(NC(=O)c3cc4cc([N+](=O)[O-])ccc4s3)c2C(N)=O)C1 | nt | 3 | 3 | -3 | 0 | -1
CCCC(C)NC(=O)C1CCN(C(=O)C(C)(C)C)CC1 (stereo not drawn) | 0 | nt | nt | nt | nt | nt
O=C(Nc1ccc2c(c1)OCCO2)C1CCCN(S(=O)(=O)c2cccc3nsnc23)C1 (stereo not drawn) | 9 | 0 | -36* | 19 | 0 | 38*
COc1ccc(C2/C=C\CN(S(=O)(=O)/C=C/c3ccccc3)CC(=O)N2Cc2ccc(F)cc2)cc1 (stereo not drawn) | -15 | 16 | -36* | -2 | -1 | -5
COc1cc(NS(=O)(=O)c2ccc(NC(=S)Nc3ccccc3)cc2)nc(OC)n1 | -2 | 2 | 14 | 7 | 1 | 4
O=C(Nc1cc(Sc2ccccn2)cc([N+](=O)[O-])c1)c1ccc(Cl)cc1 | -1 | 4 | -5 | -9 | 0 | -5
NS(=O)(=O)c1ccc(CCNCc2cc(Br)ccc2OCc2ccccc2F)cc1 | 0 | 25 | -31* | 9 | 0 | -3
CN(C)CCNc1nc2sc3c(c2c(=O)n1-c1ccccc1)CCCCC3 | -4 | 4 | 18 | -3 | 0 | 0
Cc1ccc2c(c1)N(CC(=O)c1c(C)n(C)c3ccccc13)C(=O)CO2 | 5 | nt | nt | nt | nt | nt
CC(C)c1ccc(S(=O)(=O)/N=C2\C=C(NS(=O)(=O)c3ccccc3)C(=O)c3ccccc32)cc1 | 40 | 2 | -19 | 21 | -1 | -6
O=C(/C=C/c1cn(CC(O)CN2CCCCCC2)c2ccccc12)c1ccc(Br)cc1 (stereo not drawn) | 3 | 45* | -3 | 5 | 7 | -5
Cc1ccc(CNc2ncnc3onc(-c4ccc(F)cc4)c23)cc1 | 0 | 32* | -24 | 3 | -1 | -5
Cc1cccc(Oc2ccccc2NC(=O)CSCC(=O)Nc2cc(C)on2)c1 | -2 | 15 | -44* | -10 | 0 | -7
CC(=O)Nc1ccc(NC(=O)c2ccc([N+](=O)[O-])cc2Cl)cc1 | -2 | 4 | 15 | -3 | 1 | 5
COC(=O)/C=c1/s/c(=C(\C#N)C(=O)NCc2ccco2)n(-c2ccccc2)c1=O | -1 | 1 | -33* | -2 | 1 | -2
COc1ccc(-n2c(=O)[nH]cc(C(=O)N3CCCc4ccccc43)c2=O)cc1 | -1 | 2 | -31* | 0 | -1 | -3
Cc1nn(Cc2ccc(C(=O)Nc3ccccc3C(F)(F)F)o2)c(C)c1Br | 0 | 24 | -65* | -8 | 1 | -5
COc1ccc(-c2nc(/C=C3\C(C)=Nc4ccccc43)c(O)o2)cc1 | -14 | 33* | -15 | 2 | 8 | -5
Cc1cc(C)n(-c2ccc(NC(=O)C3CCN(Cc4cnc(C)s4)CC3)cc2)n1 | -1 | 1 | 3 | 1 | 0 | -1
CCOc1ccc(N=C2NC(=O)S/C2=C\c2ccc(Cl)cc2)cc1 | -9 | 1 | -10 | -5 | 1 | -2
O=C(CCCc1c[nH]c2ccccc12)N1CCCC1CN1CCCC1 (stereo not drawn) | 2 | nt | nt | nt | nt | nt
SMILES | LDHA block | D1 ag | D1 antag | TRHR PAM | TRHR ag | D1 PAM
CCOC(=O)c1nc(NCc2ccc(Cl)cc2)c2c(C)noc2n1 | 0 | 2 | -49* | 0 | -1 | -1
O=C(Nc1ccc(Nc2ccccc2)cc1)c1c(Cl)cccc1Cl | 0 | nt | nt | nt | nt | nt
COc1ccc(OCCOc2ccc(N(C)S(=O)(=O)c3ccccc3)cc2)cc1 | -9 | 42* | -27 | 6 | 4 | -2
CCOC(=O)C1=C(N)Oc2cc(C)[nH]c(=O)c2C1c1ccncc1 (stereo not drawn) | 0 | 4 | 9 | -5 | 0 | -4
CC(=O)N(Cc1cc2ccccc2[nH]c1=O)CC(C)C | 3 | nt | nt | nt | nt | nt
COc1ccc(Nc2oc(-c3cccs3)nc2C#N)cc1 | -2 | 2 | -43* | -6 | -1 | -10
NCCCC[C@@H]1NC(=O)c2cc([N+](=O)[O-])cc(I)c2SC[C@@H](C(N)=O)NC(=O)[C@H](Cc2ccc(O)cc2)NC1=O | 1 | -3 | -4 | -1 | 0 | -4
CCN1CCN(CCCOc2ccc(Cl)cc2Br)CC1 | ? | 59* | -22 | -4 | -1 | -8
O=C(Cc1nnc(-c2cc3ccccc3[nH]2)s1)Nc1cc(C(F)(F)F)ccc1Cl | 0 | 3 | -34*! | 16 | 1 | 1
O=S(=O)(Nc1cccc(CCc2ccccn2)c1)c1ccc2ccccc2c1 | -2 | 32* | 4 | 3 | 0 | -6
O=C(NCCc1ccc(Cl)cc1)c1ccc(CS(=O)Cc2ccccc2Cl)o1 (stereo not drawn) | -2 | 7 | -15 | -1 | 0 | 0
CC1=C(C(=O)Nc2ccc(C)cc2C)C(CC(C)C)n2nc(SCc3ccccc3C)nc2N1 (stereo not drawn) | -19 | -1 | -36* | -2 | 1 | -2
CCN1CCN(C2=CC3=CC(=C(C#N)C#N)CCC3CC2)CC1 (stereo not drawn) | 0 | 590* | -20 | -22 | 235* | 18
CCCn1cc(CN2CCN(Cc3ccc(C)o3)C(CCO)C2)c(C)n1 (stereo not drawn) | -2 | 1 | -36* | 17 | 0 | 1
CCOC(=O)c1cn(Cc2ccc(Br)cc2)nn1 | -6 | 7 | 8 | 36* | 0 | -6
COc1ccccc1OCCNC(=O)Cc1ccc(Cl)c(Cl)c1 | 3 | 4 | -34* | -5 | -3 | -3
CCOC(=O)NC(=O)COC(=O)CNC(=O)c1cccc(C)c1 | 9 | nt | nt | nt | nt | nt
Cc1ccc(CN(Cc2ccco2)C(=S)NCC(=O)NCc2cccnc2)cc1 | -7 | -1 | 8 | 3 | 1 | 8
CC(C)CCSc1nc2c(c(=O)[nH]c(=O)n2C)n1CC(O)COc1ccc(Cl)cc1 (stereo not drawn) | 4 | nt | nt | nt | nt | nt
Cc1ccc(C(=O)N2CCC(C(=O)c3ccc(Cl)cc3)CC2)cc1 | 1 | 6 | -44* | -8 | 0 | -7
COc1ccc(CCNC(=O)c2cc(-c3ccc(C)cc3)nc3n[nH]c(-c4ccccc4)c23)cc1OC | 0 | 3 | 9 | 48* | 0 | 1
COc1ccc(CNCc2cc(Cl)ccc2O)cc1 | 2 | 38* | 1 | 2 | 1 | 2
CCNC(=S)N(Cc1ccc2c(c1)OCO2)C1CC(=O)N(c2ccc(F)cc2)C1=O (stereo not drawn) | 5 | 5 | -60* | 2 | 1 | -5
COc1ccc(/C=C/C(=O)OCC(=O)Nc2cc(C(N)=O)cc(C(N)=O)c2)cc1 | -1 | 1 | -11 | -6 | 0 | -3
N#C/C(=C\c1cc(Cl)c(OCc2ccc(Cl)cc2)c(Cl)c1)C(N)=O | nt | 7 | -43* | 5 | 1 | -14

High-throughput results as filed in PubChem.
